Laboratory results reported in PubChem BioAssay.
Values without a mark were called inactive. For some assays here: Results with a measured potency or affinity are listed apart. Active and inactive are the calls of the source. Unless noted, no rule for the calls is given here.

How the values were obtained:
[1] = antimalarial activity against Dd2 strain (AID 2302;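 active = growth inhibition above 50% at the single 2 µM test dose, taken to imply half-maximal potency below 2 µM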;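 also: 0% = DMSO untreated growth and 100% = chloroquine plus artemisinin killed control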); conditions: P. falciparum Dd2 in RBCs, LDH growth readout, 72 h; at 2 µM; hits give high values
[2] = HepG2 cytotoxicity, primary screen, cytotoxicity control for P. falciparum antimalarial project, cell-based, ATP luminescence (AID 2303;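 active = inhibition above 50%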;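 also: 0% = DMSO wells and 100% = digitonin-killed cells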); conditions: HepG2 viability, 24-48 h, at 10 µM, hits give high values
[3] = target: L-lactate dehydrogenase (Plasmodium falciparum (isolate CDC / Honduras)) (UniProt Q27743); test: PfLDH activity inhibition – cell lysate, 3D7 strain, counter-screen for P. falciparum growth inhibition project (AID 2304);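 also: 0% = vehicle and 100% = reference inhibitor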; conditions: P. falciparum 3D7 crude extract, LDH APAD/NBT absorbance; at 2 µM; hits give high values
L-lactate dehydrogenase (Plasmodium falciparum (isolate CDC / Honduras)), sequence (Q27743 whole entry, looked up): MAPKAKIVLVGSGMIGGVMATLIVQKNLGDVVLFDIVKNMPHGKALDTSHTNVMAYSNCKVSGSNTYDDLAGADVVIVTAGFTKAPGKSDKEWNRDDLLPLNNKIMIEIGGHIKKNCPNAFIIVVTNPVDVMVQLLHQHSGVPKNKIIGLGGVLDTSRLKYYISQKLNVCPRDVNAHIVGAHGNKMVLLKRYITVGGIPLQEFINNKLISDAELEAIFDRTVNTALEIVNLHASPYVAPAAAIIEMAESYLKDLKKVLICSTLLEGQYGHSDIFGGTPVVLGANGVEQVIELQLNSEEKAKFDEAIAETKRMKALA

[4] = inhibition of 3D7 malaria parasite growth – strain 3D7 (AID 2306);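 also: 0% = DMSO wells and 100% = chloroquine plus artemisinin control wells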; conditions: P. falciparum 3D7 erythrocytic growth, LDH absorbance, 72 h; at 2 µM; hits give high values
[5] = target: Calcium-dependent protein kinase 1 (Plasmodium falciparum (isolate 3D7)) (UniProt P62344); test: PfCDPK1 kinase inhibitors, biochemical, TCAMS library (AID 1159585; cut-off not given, nearly all actives have IC50 up to about 0.98 µM;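 also: inhibitors leave more ATP so luminescence rises with inhibition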); conditions: recombinant PfCDPK1, Kinase-Glo ATP depletion luminescence
Calcium-dependent protein kinase 1 (Plasmodium falciparum (isolate 3D7)), sequence (P62344 whole entry, looked up): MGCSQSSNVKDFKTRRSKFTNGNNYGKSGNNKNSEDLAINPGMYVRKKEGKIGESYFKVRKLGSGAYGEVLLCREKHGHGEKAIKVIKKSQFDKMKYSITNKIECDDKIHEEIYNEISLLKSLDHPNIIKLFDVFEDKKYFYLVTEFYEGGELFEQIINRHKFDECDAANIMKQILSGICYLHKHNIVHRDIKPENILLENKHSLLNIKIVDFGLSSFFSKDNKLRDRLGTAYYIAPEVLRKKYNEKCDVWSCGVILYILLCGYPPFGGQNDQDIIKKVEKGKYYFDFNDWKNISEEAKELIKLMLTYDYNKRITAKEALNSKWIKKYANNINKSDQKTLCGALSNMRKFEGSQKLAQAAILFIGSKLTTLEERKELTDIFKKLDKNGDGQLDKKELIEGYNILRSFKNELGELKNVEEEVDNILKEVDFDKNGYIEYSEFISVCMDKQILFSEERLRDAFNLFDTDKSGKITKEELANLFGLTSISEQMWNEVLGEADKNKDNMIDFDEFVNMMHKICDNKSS

[6] = target: Plasmodium falciparum protein kinase 6 (PK6, PF3D7_1337100) (UniProt Q8IDW1); test: PfPK6 kinase inhibitors, biochemical, TCAMS library (AID 1159586); conditions: recombinant PfPK6, Kinase-Glo ATP depletion luminescence
Plasmodium falciparum protein kinase 6 (PK6, PF3D7_1337100), sequence (Q8IDW1 1-305): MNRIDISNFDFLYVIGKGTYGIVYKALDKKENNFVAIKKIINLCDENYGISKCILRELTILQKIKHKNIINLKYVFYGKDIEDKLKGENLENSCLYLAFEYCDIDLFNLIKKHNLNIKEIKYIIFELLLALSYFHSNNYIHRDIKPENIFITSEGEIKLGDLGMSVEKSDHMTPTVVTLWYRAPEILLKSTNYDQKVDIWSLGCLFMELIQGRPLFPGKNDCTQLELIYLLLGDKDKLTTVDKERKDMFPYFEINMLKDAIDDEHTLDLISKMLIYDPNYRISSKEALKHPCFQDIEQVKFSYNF

[7] = target: Protein kinase 7 (PK7), Plasmodium falciparum 3D7 (PF3D7_0213400) (UniProt Q7YTF7); test: inhibition of Plasmodium PK7 catalytic activity – biochemical, TCAMS antimalarial set, Kinase-Glo luminescence (AID 1159587); conditions: recombinant PfPK7, Kinase-Glo ATP depletion luminescence
Protein kinase 7 (PK7), Plasmodium falciparum 3D7 (PF3D7_0213400), sequence (Q7YTF7 1-343): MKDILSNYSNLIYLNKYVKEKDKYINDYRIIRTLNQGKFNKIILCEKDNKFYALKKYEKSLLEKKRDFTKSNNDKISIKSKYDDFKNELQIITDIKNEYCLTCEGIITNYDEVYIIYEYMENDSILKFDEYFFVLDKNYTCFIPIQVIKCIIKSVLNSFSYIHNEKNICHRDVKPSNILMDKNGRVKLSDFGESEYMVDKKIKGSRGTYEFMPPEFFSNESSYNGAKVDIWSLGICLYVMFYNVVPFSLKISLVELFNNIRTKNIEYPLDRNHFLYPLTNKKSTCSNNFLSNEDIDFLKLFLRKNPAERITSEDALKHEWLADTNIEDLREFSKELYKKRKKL

[8] = target: Calcium-dependent protein kinase 4 (Plasmodium falciparum (isolate 3D7)) (UniProt Q8IBS5); test: PfCDPK4 kinase inhibitors, biochemical, TCAMS library (AID 1159588; cut-off not given, nearly all actives have IC50 up to about 0.91 µM); conditions: recombinant PfCDPK4, Kinase-Glo ATP depletion luminescence
Calcium-dependent protein kinase 4 (Plasmodium falciparum (isolate 3D7)), sequence (Q8IBS5 whole entry, looked up): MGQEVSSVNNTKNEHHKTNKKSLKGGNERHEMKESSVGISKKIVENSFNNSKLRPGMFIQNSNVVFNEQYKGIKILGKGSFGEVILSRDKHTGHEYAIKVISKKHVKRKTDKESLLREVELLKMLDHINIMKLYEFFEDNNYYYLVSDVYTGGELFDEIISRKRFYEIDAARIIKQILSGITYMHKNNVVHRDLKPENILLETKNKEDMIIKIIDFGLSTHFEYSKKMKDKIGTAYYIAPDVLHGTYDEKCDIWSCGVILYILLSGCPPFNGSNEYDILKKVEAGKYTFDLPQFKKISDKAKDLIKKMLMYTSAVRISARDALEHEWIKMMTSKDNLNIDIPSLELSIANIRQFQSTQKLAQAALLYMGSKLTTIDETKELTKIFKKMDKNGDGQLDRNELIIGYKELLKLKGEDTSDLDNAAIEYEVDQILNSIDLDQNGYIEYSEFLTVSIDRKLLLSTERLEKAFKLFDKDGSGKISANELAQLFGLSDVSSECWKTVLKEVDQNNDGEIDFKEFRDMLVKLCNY

Row | SMILES | growth inhibition [1] | inhibition [2] | inhibition [3] [%] | growth inhibition [4] | outcome [5] | outcome [6] | outcome [7] | outcome [8]
1 | COC(=O)c1cccc(CNCc2cccc(-c3ccc(-c4nc5c(C)cccc5[nH]4)cc3)c2)c1 | 52% (active) | 3% | 2 | 102% (active) | inactive | inactive | inactive | inactive
2 | Cc1c(Cl)ccc2sc(N3CCN(C(=O)c4ccc([N+](=O)[O-])o4)CC3)nc12 | 93% (active) | -2% | 3 | 96% (active) | inactive | inactive | inactive | inactive
3 | CN1CCN(CC(=O)Nc2cccc(-c3ccc(-c4nc5ccc(C(F)(F)F)cc5[nH]4)cc3)c2)CC1 | 94% (active) | 37% | -3 | 102% (active) | inactive | inactive | inactive | inactive
4 | CCN(CCCN1CCCCC1)c1cc(C)nc(Nc2ccc(Cl)cc2)n1 | 82% (active) | 23% | -2 | 101% (active) | inactive | inactive | inactive | inactive
5 | COc1cc(OC)nc(C(Sc2ccc(NC(=O)c3cccs3)cc2)c2ccccc2)n1 (stereo not given) | 96% (active) | 7% | -1 | 97% (active) | inactive | inactive | inactive | inactive
6 | Cc1cccc2[nH]c(-c3cccc(-c4cccc(NC(=O)c5cnc[nH]5)c4)c3)nc12 | 91% (active) | 2% | 0 | 100% (active) | inactive | inactive | inactive | inactive
7 | CC(CN1CCN(C)CC1)C(=O)Nc1ccc(-c2cccc(-c3nc4ccccc4[nH]3)c2)cc1 (stereo not given) | 81% (active) | 4% | 3 | 94% (active) | inactive | inactive | inactive | inactive
8 | Cc1cccc2[nH]c(-c3ccc(-c4ccc(CNCCCNS(C)(=O)=O)cc4)s3)nc12 | 4% | 13% | 3 | 99% (active) | inactive | inactive | inactive | inactive
9 | COc1ccc(Nc2cc(C)nc(Nc3ccc(NC(C)=O)cc3)n2)cc1 | 31% | 16% | -1 | 98% (active) | inactive | inactive | inactive | inactive
10 | O=C(NCC1CCN(CC2CCCCC2)C1)c1cc(-c2cccc(Cl)c2)cs1 (stereo not given) | 8% | 51% (active) | 5 | 85% (active) | inactive | inactive | inactive | inactive
